Potency and activity change, negative = inhibition data for 39 compounds are collected here from PubChem BioAssay (NCATS).

Records with an inconclusive call do not appear. Entries that show only a call come without a potency. Activity calls are given as the source filed them. Calls come from the whole dose curve; as a rule, active = well fitted inhibition curve with a large enough effect; inconclusive = small, poorly fitted or top-dose-only effect; inactive = no such curve, though single readings can be large or run the other way. Square brackets hold non-standard residues; d marks the D form. Peptide text beside a SMILES is read from it. ξ: configuration not given here. ξPhe(βξ-Me) = CC(c1ccccc1)C(N)C(=O)O; GABA = NCCCC(=O)O

This test has as its target Retinaldehyde dehydrogenase 3 (Homo sapiens) (UniProt P47895). The experiment in a line: qHTS for Inhibitors of the Aldehyde Dehydrogenase Family (ALDH1A3) Primary screen (AID 2061315). The conditions noted are these: ALDH inhibition qHTS; series mostly up to 56 µM.
Regarding `C=C1CC2[C@@]3(C)C=CC(=O)C(C)(C)C3=C(O)C(=O)[C@@]2(C)C2(C(=O)OC)C(=O)C(C)OC(=O)[C@@]12C` (some centres undefined), the Potency result was “inactive”.

On to `CCCCC(=O)N(Cc1ccc(-c2ccccc2-c2nn[nH]n2)cc1)C(C(=O)O)C(C)C` (centres undefined), for which the Potency result is “inactive”.

On to `COc1cc(C2Oc3c(OC)cc(CCCO)cc3C2CO)ccc1O[C@H]1O[C@H](C)[C@@H](O)[C@H](O)[C@@H]1O` (some centres undefined), for which the Potency result was “inactive”.

In the case of `COC(=O)[C@@H](NC(=O)[C@H](CC(C)C)NC(=O)N(Cc1ccccc1)C[C@@H](O)[C@H](Cc1ccccc1)NC(=O)OC(C)(C)C)C(C)C`, the activity change, negative = inhibition was 16.3% [at 11.2 µM] (inactive).

Turning to `O=C(/C=C/c1ccc(O)cc1)OC1[C@H](O)CC(O)(C(=O)O)C[C@H]1O` (some centres undefined), the Potency result is “inactive”.

On to `C=C1C(O)C(OC(=O)c2ccccc2)C2C(C)(C(=O)O)CCCC2(C)C1CC/C(C)=C\CO` (centres undefined), for which the Potency result was “inactive”.

For the compound `CC(C)C(NC(=O)c1ccc(O)cc1)C(=O)N1CCCC1C(=O)Nc1c(O)cccc1C(=O)O` (centres undefined), the Potency entry is “inactive”.

For `CC/C=C\[C@H](O)[C@H](O)C1=C(C)C(=O)[C@]2(O1)C(=O)N[C@@](OC)(C(=O)c1ccccc1)[C@@H]2O`, the Potency entry is “inactive”.

`C[C@H]1CCN2C[C@]34C[C@@]5(C(=O)Nc6c5ccc5c6OC=CC(C)(C)O5)C(C)(C)C3C[C@]12C(=O)N4C` (some centres undefined): the Potency entry was “inactive”.

Consider `CC1OC(O[C@@H]2[C@@H](O)[C@H](OC(=O)[C@]34CCC(C)(C)C[C@H]3C3=CCC5[C@@]6(C)CC[C@H](O[C@@H]7O[C@H](C(=O)O)[C@@H](O)[C@H](O[C@@H]8OC[C@@H](O)[C@H](O)[C@H]8O)[C@H]7O[C@@H]7O[C@H](CO)[C@H](O)[C@H](O)[C@H]7O)[C@@](C)(C=O)C6CC[C@@]5(C)[C@]3(C)C[C@H]4O)O[C@H](C)[C@@H]2OC2OC(C)C(OC3OCC(O)C(O)C3O)C(O)C2O)C(O)C(O)C1O` (some centres undefined), for which the activity change, negative = inhibition is 5.21% [at 11.2 µM] (inactive).

As for `CC(=O)OCC1=C[C@@H]2OC(=O)C3=CO[C@@H](O[C@@H]4O[C@H](CO)[C@@H](O)[C@H](O)[C@H]4O)[C@H]1[C@@H]32`, the Potency entry is “inactive”.

Take `CC1CC(=O)C2=C(O1)OC1(C)CCC3C(C)(C)C=CC(=O)C3(C)C1C2` (centres undefined): the Potency result was “inactive”.

For the compound `O[C@@](Cc1ncc(CC2(C(F)(F)F)CC2)[nH]1)(c1ccc(-n2cccn2)cc1)C(F)(F)F`, the Potency result was “inactive”.

Turning to `C=C1C(=O)O[C@H]2[C@H]1[C@@H](OC(=O)C(C)CO)C[C@@]1(C)[C@H](O)CCC(=O)[C@H]21` (some centres undefined), the Potency entry was “inactive”.

As to `CC(C)C[C@H](CC(=O)NO)C(=O)N[C@@H](Cc1ccc2ccccc2c1)C(=O)N[C@@H](C)C(=O)NCCN`, the Potency entry is “inactive”.

On to `Cc1ccc(C)c(NC(=O)[C@@H]2CCCN2S(=O)(=O)c2cccc3cccnc23)c1`, for which the Potency entry was “inactive”.

Regarding `CC1OC(OCC2OC(OC3CCC4(C)C(CCC5(C)C4CC=C4C6CC(C)(C)CCC6(C(=O)OC6OC(CO)C(O)C(O)C6O)CCC45C)C3(C)CO)C(O)C(O)C2O)C(O)C(O)C1O` (centres undefined), the Potency entry was “inactive”.

Regarding `CCNC(=O)C1OC(n2cnc3c(N)nc(NCCc4ccc(CCC(=O)O)cc4)nc32)C(O)C1O` (centres undefined), the Potency entry was “inactive”.

As for `COc1cccc(-c2cn(-c3ccc(CCN4CCC(O)CC4)cc3)c3ncnc(N)c23)c1`, the Potency result was “inactive”.

Turning to `NCCCNc1ccc(Nc2nccc(Nc3cc(C4CC4)[nH]n3)n2)cc1`, the Potency result is “inactive”.

Consider `CC1CCCC(O)CCC/C=C/c2cc(OS(=O)(=O)O)cc(O)c2C(=O)O1` (centres undefined), for which the Potency result was “inactive”.

As for `COc1cc2c(cc1OC)CN(C(=O)[C@@H](NCc1ccncc1)C(C)(C)C)CC2`, the Potency entry was “inactive”.

`C=CC1C(O[C@@H]2O[C@H](CO)[C@@H](O)[C@H](O)[C@H]2O)OC=C(C(=O)OC)C1Cc1nccc2c1[nH]c1ccccc12` (some centres undefined): the Potency result was “inactive”.

For `C[C@H](NC(c1cccc2[nH]c(=O)c(=O)[nH]c12)P(=O)(O)O)c1ccc(Br)cc1` (some centres undefined), the Potency result was “inactive”.

Turning to `COc1ccc(CNC(=O)c2sc3nc(C)cc(C)c3c2N)cc1`, the Potency entry was “inactive”.

In the case of `O=C(O)/C=C/c1ccc2occc2c1O[C@@H]1O[C@H](CO)[C@@H](O)[C@H](O)[C@H]1O`, the Potency result was “inactive”.

For the compound `C=C[C@H]1[C@H](O[C@@H]2O[C@H](CO)[C@@H](O)[C@H](O)[C@H]2O)OC=C(C(=O)OC)[C@H]1C[C@@H]1N[C@H](C(=O)O)Cc2c1[nH]c1ccccc21`, the Potency entry was “inactive”.

Take `CC(=O)N1CCN(C(=O)Cc2ccc(Nc3ncc(F)c(Nc4ccc(C(=O)Nc5ccccc5Cl)cc4)n3)cc2)CC1`: the Potency result was “inactive”.

Turning to `CC(C)=CCC[C@](C)(O)[C@H]1CC[C@]2(C)[C@@H]1[C@H](O)CC1[C@@]3(C)CC[C@H](O)C(C)(C)C3[C@@H](O[C@@H]3O[C@H](CO)[C@@H](O)[C@H](O)[C@H]3O[C@@H]3OC[C@@H](O)[C@H](O)[C@H]3O)C[C@]12C` (some centres undefined), the Potency entry is “inactive”.

Consider `C=C1Cc2c(Cl)cc3[nH]c4c5c3c2[C@@]2(O)[C@@H]1C[C@@H]2C(C)(C)O[C@H]5C1CC[C@@]2(O)[C@@]35O[C@@H]3[C@H]3OC(C)(C)[C@H]3O[C@H]5CC[C@]2(C)[C@@]41C` (some centres undefined), for which the Potency entry was “inactive”.

Consider `CC1=CC2(O)/C=C/C(C)(O)CC(O)/C=C/C(=O)OC23C(=O)NC(CC(C)C)C3C1C` (centres undefined), for which the Potency entry is “inactive”.

For `C/C(=C\CCC(C)(C)O)CCO[C@@H]1O[C@H](CO[C@@H]2O[C@@H](C)[C@H](O)[C@@H](O)[C@H]2O)[C@@H](O)[C@H](O)[C@H]1O`, the Potency result was “inactive”.

In the case of `CC(C)=CCc1c(O)cc2oc3cc(C)cc(O)c3c2c1C`, the Potency entry was “inactive”.

For the compound `O=C(OCC12OC1C=CC(OC(=O)c1ccccc1)C2O)c1ccccc1` (centres undefined), the Potency entry was “inactive”.

On to `C[C@@H]1O[C@@H](O[C@H]2[C@@H]3C=CO[C@@H](O[C@@H]4O[C@H](CO)[C@@H](O)[C@H](O)[C@H]4O)[C@@H]3[C@@]3(CO)O[C@@H]23)[C@H](O)[C@H](OC(=O)/C=C/c2ccccc2)[C@H]1O`, for which the Potency entry was “inactive”.

Regarding `C[C@@H]1O[C@@H](O[C@H]2[C@H](OC(=O)[C@]34CCC(C)(C)C[C@H]3C3=CCC5[C@@]6(C)CC[C@H](O[C@@H]7O[C@H](CO[C@@H]8OC[C@H](O)[C@H](O)[C@H]8O)[C@@H](O)[C@H](O)[C@H]7O)C(C)(C)C6CC[C@@]5(C)[C@]3(C)C[C@H]4O)OC[C@@H](O)[C@@H]2O)[C@H](O)[C@H](O[C@@H]2OC[C@](O)(CO)[C@H]2O)[C@H]1O[C@@H]1OC[C@H](O)[C@H](O[C@@H]2OC[C@@H](O)[C@H](O)[C@H]2O)[C@H]1O` (some centres undefined), the activity change, negative = inhibition is 10.7% [at 11.2 µM] (inactive).

With `CC(C)=CCC(O)/C(C)=C/CO[C@@H]1O[C@H](CO)[C@@H](O)[C@H](O)[C@H]1O` (some centres undefined), the Potency entry is “inactive”.

In the case of `CC(C)CC1NC(=O)C(C(C)c2ccccc2)NC(=O)C(C(C)C)NC(=O)C(C)NC(=O)CCCNC(=O)C(Cc2c[nH]c3ccccc23)NC(=O)C(C)NC1=O` (stereo not drawn) (cyclo([GABA]AV[ξPhe(βξ-Me)]LAW); configuration not given here), the Potency entry is “inactive”.

Turning to `C=C1/C(=C/C=C2\CCC[C@]3(C)[C@@H]([C@H](C)CC[C@@H](O)C(C)(C)O)CC[C@@H]23)C[C@@H](O)C[C@@H]1O`, the Potency result was “inactive”.
